Rows were chosen to be rich in hits. Some 3.4% of all compounds tested hit in one or more screens of this group.
GPR151 activ: activators of human GPR151; activation, % at 11.2 µM; 1% of 650,000 active; PathHunter beta-arrestin GPR151 cells, luminescence; in the data active = activation above about 4.9%;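 note: 0% = median of compound wells and 100% = cells with positive control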
TEAD-YAP block: TEAD-YAP interaction inhibition; HEK-TIYL cells, TEAD-Gal4/YAP UAS-luciferase luminescence; AID 1259422; 1.4% of 640,000 active; inhibition, % at 9.12 µM; in the data active = inhibition above about 32%;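 note: 0% = median of test compound wells and 100% = reference inhibitor wells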
FBW7 activator: activators of human E3 ligase FBW7; 0.13% of 650,000 active; AID 1259310; Q969H0; AlphaScreen FBW7–phospho-cyclin E peptide binding, activator screen; normalized activity (activation), % at 26.1 µM; in the data active = normalized activity above about 1.9%;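 note: purified mutant Fbw7 with reduced substrate affinity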
MITF primary: human MITF inhibition, primary screen. AID 1259374. AlphaScreen MITF homodimerization, bead proximity signal. 0.91% of 650,000 active. inhibition, % at 2.6 µM; in the data active = inhibition above about 50%;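 note: 0% = vehicle wells with protein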
GPR151 confirm: confirmation of human GPR151 activators. shares compounds with GPR151 activ. activation, % at 11.2 µM. GPR151 PathHunter beta-arrestin cells, luminescence, 90 min; % of EA-reagent control over plate median. AID 1508609. 6,700 tested, under 10 active;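 active = mean percent activation across replicates above the confirmation screen cutoff of 4.91%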
GPR119 ag: counter-screen for GPR151 activators: effect on human GPR119; shares compounds with GPR151 activ; GPR119 PathHunter beta-arrestin cells, luminescence, 90 min; 0 = compound-well median, 100 = enzyme-acceptor control; activation, % at 11.2 µM; 0.3% of 6,700 active; AID 1508611;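 active = mean percent activation in the counterscreen above 29.09%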;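 note: counterscreen on off-target GPR119 to flag nonselective hits from the GPR151 activator screen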
Target sequence (Q8TDV5 whole entry, looked up): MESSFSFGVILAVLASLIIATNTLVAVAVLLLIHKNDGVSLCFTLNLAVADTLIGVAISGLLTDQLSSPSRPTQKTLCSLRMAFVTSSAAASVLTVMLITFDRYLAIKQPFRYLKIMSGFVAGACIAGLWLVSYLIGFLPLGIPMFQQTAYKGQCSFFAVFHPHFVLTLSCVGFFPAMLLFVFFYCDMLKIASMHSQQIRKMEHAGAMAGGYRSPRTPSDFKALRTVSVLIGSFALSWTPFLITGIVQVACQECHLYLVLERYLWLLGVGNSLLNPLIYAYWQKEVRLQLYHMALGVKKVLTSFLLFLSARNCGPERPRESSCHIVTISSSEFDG
* marks the source's active call; other numbers are inactive results.

COc1ccc(NC(=O)Cn2c(=O)oc3cc(S(=O)(=O)N4CCCC4)ccc32)cc1 was read as GPR151 activ 5.0*, TEAD-YAP block 14, FBW7 activator 0, MITF primary 5, GPR151 confirm 0 and GPR119 ag -2.
CC(=O)C1=C(O)C(=O)N(c2nc3ccccc3s2)C1c1ccc(F)cc1 (stereo unspecified) was read as GPR151 activ 1, TEAD-YAP block -13, FBW7 activator 0 and MITF primary 7.
`CCOC(=O)C1=C(C)N=C2SCC(=O)N2C1c1cccc2ccccc12` (stereo unspecified) gave GPR151 activ 7.6*, TEAD-YAP block -5, FBW7 activator 1, MITF primary -10, GPR151 confirm -1 and GPR119 ag -6.
For CCC(Sc1ccccc1C(=O)O)C(=O)O (stereo unspecified) the results were GPR151 activ 0, TEAD-YAP block 11, FBW7 activator 0 and MITF primary 11.
`NS(=O)(=O)c1ccc(NC(=O)CSc2ccc([N+](=O)[O-])cn2)cc1` gave GPR151 activ 7.9*, TEAD-YAP block 14, FBW7 activator 0, MITF primary 2, GPR151 confirm -1 and GPR119 ag -9.
Screening Cc1ccc(-c2cncc(-c3cc(Nc4ncccn4)nc(C)n3)c2)cc1 returned GPR151 activ -1, TEAD-YAP block 1, FBW7 activator 0 and MITF primary 42.
For COc1ccc(CN2CCN(C(=O)c3ccccc3)CC2)c(OC)c1OC the results were GPR151 activ 0, TEAD-YAP block -6, FBW7 activator 0 and MITF primary 25.
`Cc1cc(C)c(NC(=O)CSc2ncc(CO)n2CC(=O)NC2CCCC2)c(C)c1` gave GPR151 activ -2, TEAD-YAP block -1, FBW7 activator 0 and MITF primary 10.
Screening CCOC(=O)c1c(N/N=C(\C)c2ccc(F)cc2)n[nH]c1C returned GPR151 activ 0, TEAD-YAP block -38, FBW7 activator 0 and MITF primary -5.
CCNc1nc(Nc2ccccc2)c2cnn(C)c2n1 was read as GPR151 activ 0, TEAD-YAP block 3, FBW7 activator 0 and MITF primary 4.
Screening Cc1cc(C(C)(C)C)ccc1OCCCNCCN returned GPR151 activ 4, TEAD-YAP block 1, FBW7 activator 0 and MITF primary 10.
`CC(NC(=O)CN1N=C(c2ccccc2)Cn2c(cc3sccc32)C1=O)c1ccccn1` (stereo unspecified) gave GPR151 activ 1, TEAD-YAP block -15, FBW7 activator 0 and MITF primary -11.
Screening CCOC(=O)/C(C(N)=O)=C(\OC)C(=O)CC(=O)c1ccc(C)cc1 returned GPR151 activ 5.5*, TEAD-YAP block 6, FBW7 activator 0, MITF primary 5, GPR151 confirm 1 and GPR119 ag 7.
`COc1cc(/C=C2\C(=O)ON=C2c2ccccc2)cc(OC)c1OC` gave GPR151 activ 0, TEAD-YAP block -7, FBW7 activator 0 and MITF primary 13.
Screening CCN(CC)CCCN(C)C(=O)Cc1nc(-c2ccc(OC)cc2)no1 returned GPR151 activ 5.0*, TEAD-YAP block -5, FBW7 activator 0, MITF primary 4, GPR151 confirm 0 and GPR119 ag 0.
`Cc1cc(C)c2nc(N(CCn3cccn3)C(=O)C3CC3)sc2c1` gave GPR151 activ 6.1*, TEAD-YAP block -7, FBW7 activator 0, MITF primary 9, GPR151 confirm 0 and GPR119 ag -2.
Screening OC1CCC(Nc2ccc3ncc(-c4ccc5ccccc5c4)n3n2)CC1 (stereo unspecified) returned GPR151 activ 1, TEAD-YAP block 0, FBW7 activator 0 and MITF primary -15.
For COc1ccccc1CCc1nnc(CCC(=O)NCC2CC2)o1 the results were GPR151 activ 0, TEAD-YAP block 4, FBW7 activator 0 and MITF primary -7.
Screening COc1ccc(C(=O)N/N=C/c2ccc(O)c(OC)c2)c(OC)c1 returned GPR151 activ -1, TEAD-YAP block -26, FBW7 activator 0 and MITF primary 4.
For CCN(CC)c1ccc(/C=N/n2cnnc2)c(O)c1 the results were GPR151 activ 10*, TEAD-YAP block 2, FBW7 activator 0, MITF primary -3, GPR151 confirm 1 and GPR119 ag 0.
COC(=O)C1=C(C)NC(SCC(=O)NC2CCCCC2)=C(C#N)C1c1ccccc1F (stereo unspecified) was read as GPR151 activ 2, TEAD-YAP block 0, FBW7 activator 0 and MITF primary -6.
`COC(=O)Cn1c(=NC(=O)COc2ccccc2)sc2cc3c(cc21)OCCO3` gave GPR151 activ -2, TEAD-YAP block 4, FBW7 activator 0 and MITF primary -13.
`CCc1ccccc1NC(=O)c1nn2c(C(F)(F)F)cc(-c3cccs3)nc2c1Cl` gave GPR151 activ -2, TEAD-YAP block 14, FBW7 activator 1 and MITF primary 4.
Cn1nccc1Nc1nc(C(=O)NCc2cccc(C(F)(F)F)c2)cs1 was read as GPR151 activ 8.7*, TEAD-YAP block -9, FBW7 activator 0, MITF primary 20, GPR151 confirm 0 and GPR119 ag -2.
For CC(=O)/C=C/c1ccc(OC(F)F)cc1 the results were GPR151 activ 6.0*, TEAD-YAP block 5, FBW7 activator 0, MITF primary 12, GPR151 confirm 0 and GPR119 ag -5.
COCCCN(C(=S)Nc1cccc(Cl)c1)C(C)c1ccncc1 (stereo unspecified) was read as GPR151 activ 5.9*, TEAD-YAP block -5, FBW7 activator 0, MITF primary -5, GPR151 confirm -1 and GPR119 ag 5.
`COc1ccc(/C(C)=N/NC(=O)c2ccccc2Br)cc1` gave GPR151 activ 5.7*, TEAD-YAP block -10, FBW7 activator 0, MITF primary 20, GPR151 confirm 0 and GPR119 ag 6.
`COc1ccc(NC(=O)C(C)NS(=O)(=O)c2ccc(C)cc2)cc1OC` (stereo unspecified) gave GPR151 activ 13*, TEAD-YAP block 1, FBW7 activator 0, MITF primary 21, GPR151 confirm 0 and GPR119 ag 5.
`CCCC(=O)Nc1nn2c(-c3cccc(OC)c3)nnc2s1` gave GPR151 activ 5.2*, TEAD-YAP block -4, FBW7 activator 0, MITF primary 0, GPR151 confirm 0 and GPR119 ag -5.
`O=C(O)CCC/C=C\C[C@@H]1[C@@H](/C=C/[C@H](O)CCc2ccccc2)[C@H](O)C[C@@H]1O` gave GPR151 activ 5.6*, MITF primary -15, GPR151 confirm 1 and GPR119 ag 6.
For CCCCN(CC)S(=O)(=O)c1ccc(C(=O)Nc2ccc3c4c(cccc24)C(=O)N3CC)cc1 the results were GPR151 activ 9.7*, TEAD-YAP block 11, FBW7 activator 0, MITF primary 3, GPR151 confirm 0 and GPR119 ag -3.

From PubChem
